Sfp PPTase inh – qHTS Assay for Inhibitors of Bacillus subtilis Sfp phosphopantetheinyl transferase (PPTase); Potency, µM, most hits filed as inhibitors; actives 3.5% (n = 310,000); Biochemical Sfp PPTase activity, qHTS; AID 1490, 2009; 4'-phosphopantetheinyl transferase ffp (Bacillus subtilis), Q9F4F7;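 further: the enzyme is Sfp with the accession as filed and its product quenches rhodamine fluorescence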
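With Hepes-Na pH 7.6 buffer containing 10 mM MgCl2, Sfp (15 nM) modified BHQ-2-YbbR (12.5 uM) using rhodamine-CoA (5 uM). Two reads 30 minutes apart at 525/598 nm yielded each well's rate.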
JMJD2A Tudor inh – qHTS Assay for Inhibitors of JMJD2A-Tudor Domain | Lysine-specific demethylase 4A (Homo sapiens), O75164 | AlphaScreen JMJD2A-Tudor / H3K4me3 peptide binding | Potency, µM (top dose mostly 114 µM), actives largely listed as inhibitors | actives 4.4% (n = 390,000) | AID 504339, 2011; further: nearly all actives have a fitted effect of over 50% in size
G9a inh – qHTS Assay for Inhibitors of Histone Lysine Methyltransferase G9a | AID 504332, 2011 | Histone-lysine N-methyltransferase EHMT2 (Homo sapiens), Q96KQ7 | Potency, µM (highest dose often 102 µM), usual class: inhibitors | actives 8.8% (n = 350,000) | G9a H3K9 monomethylation, AlphaScreen, 2 h; further: nearly all actives have a fitted effect of over 75% in size
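G9a (20 nM) was preincubated 15 min with compound, then reacted 2 h at room temperature with 500 nM biotin-H3K9 peptide and 20 µM SAM. Monomethyl-H3K9 detected by AlphaScreen using anti-H3K9me1 antibody.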
BAZ2B block – qHTS Assay for Inhibitors of BAZ2B; Bromodomain adjacent to zinc finger domain protein 2B (Homo sapiens), Q9UIF8; actives 4.4% (n = 360,000); Potency, µM (highest dose often 114 µM), most hits filed as inhibitors; AlphaScreen BAZ2B-H3K14Ac peptide displacement; further: nearly all actives have a fitted effect of over 60% in size
Target sequence (Q9UIF8 whole entry, looked up, the tested form may be a part): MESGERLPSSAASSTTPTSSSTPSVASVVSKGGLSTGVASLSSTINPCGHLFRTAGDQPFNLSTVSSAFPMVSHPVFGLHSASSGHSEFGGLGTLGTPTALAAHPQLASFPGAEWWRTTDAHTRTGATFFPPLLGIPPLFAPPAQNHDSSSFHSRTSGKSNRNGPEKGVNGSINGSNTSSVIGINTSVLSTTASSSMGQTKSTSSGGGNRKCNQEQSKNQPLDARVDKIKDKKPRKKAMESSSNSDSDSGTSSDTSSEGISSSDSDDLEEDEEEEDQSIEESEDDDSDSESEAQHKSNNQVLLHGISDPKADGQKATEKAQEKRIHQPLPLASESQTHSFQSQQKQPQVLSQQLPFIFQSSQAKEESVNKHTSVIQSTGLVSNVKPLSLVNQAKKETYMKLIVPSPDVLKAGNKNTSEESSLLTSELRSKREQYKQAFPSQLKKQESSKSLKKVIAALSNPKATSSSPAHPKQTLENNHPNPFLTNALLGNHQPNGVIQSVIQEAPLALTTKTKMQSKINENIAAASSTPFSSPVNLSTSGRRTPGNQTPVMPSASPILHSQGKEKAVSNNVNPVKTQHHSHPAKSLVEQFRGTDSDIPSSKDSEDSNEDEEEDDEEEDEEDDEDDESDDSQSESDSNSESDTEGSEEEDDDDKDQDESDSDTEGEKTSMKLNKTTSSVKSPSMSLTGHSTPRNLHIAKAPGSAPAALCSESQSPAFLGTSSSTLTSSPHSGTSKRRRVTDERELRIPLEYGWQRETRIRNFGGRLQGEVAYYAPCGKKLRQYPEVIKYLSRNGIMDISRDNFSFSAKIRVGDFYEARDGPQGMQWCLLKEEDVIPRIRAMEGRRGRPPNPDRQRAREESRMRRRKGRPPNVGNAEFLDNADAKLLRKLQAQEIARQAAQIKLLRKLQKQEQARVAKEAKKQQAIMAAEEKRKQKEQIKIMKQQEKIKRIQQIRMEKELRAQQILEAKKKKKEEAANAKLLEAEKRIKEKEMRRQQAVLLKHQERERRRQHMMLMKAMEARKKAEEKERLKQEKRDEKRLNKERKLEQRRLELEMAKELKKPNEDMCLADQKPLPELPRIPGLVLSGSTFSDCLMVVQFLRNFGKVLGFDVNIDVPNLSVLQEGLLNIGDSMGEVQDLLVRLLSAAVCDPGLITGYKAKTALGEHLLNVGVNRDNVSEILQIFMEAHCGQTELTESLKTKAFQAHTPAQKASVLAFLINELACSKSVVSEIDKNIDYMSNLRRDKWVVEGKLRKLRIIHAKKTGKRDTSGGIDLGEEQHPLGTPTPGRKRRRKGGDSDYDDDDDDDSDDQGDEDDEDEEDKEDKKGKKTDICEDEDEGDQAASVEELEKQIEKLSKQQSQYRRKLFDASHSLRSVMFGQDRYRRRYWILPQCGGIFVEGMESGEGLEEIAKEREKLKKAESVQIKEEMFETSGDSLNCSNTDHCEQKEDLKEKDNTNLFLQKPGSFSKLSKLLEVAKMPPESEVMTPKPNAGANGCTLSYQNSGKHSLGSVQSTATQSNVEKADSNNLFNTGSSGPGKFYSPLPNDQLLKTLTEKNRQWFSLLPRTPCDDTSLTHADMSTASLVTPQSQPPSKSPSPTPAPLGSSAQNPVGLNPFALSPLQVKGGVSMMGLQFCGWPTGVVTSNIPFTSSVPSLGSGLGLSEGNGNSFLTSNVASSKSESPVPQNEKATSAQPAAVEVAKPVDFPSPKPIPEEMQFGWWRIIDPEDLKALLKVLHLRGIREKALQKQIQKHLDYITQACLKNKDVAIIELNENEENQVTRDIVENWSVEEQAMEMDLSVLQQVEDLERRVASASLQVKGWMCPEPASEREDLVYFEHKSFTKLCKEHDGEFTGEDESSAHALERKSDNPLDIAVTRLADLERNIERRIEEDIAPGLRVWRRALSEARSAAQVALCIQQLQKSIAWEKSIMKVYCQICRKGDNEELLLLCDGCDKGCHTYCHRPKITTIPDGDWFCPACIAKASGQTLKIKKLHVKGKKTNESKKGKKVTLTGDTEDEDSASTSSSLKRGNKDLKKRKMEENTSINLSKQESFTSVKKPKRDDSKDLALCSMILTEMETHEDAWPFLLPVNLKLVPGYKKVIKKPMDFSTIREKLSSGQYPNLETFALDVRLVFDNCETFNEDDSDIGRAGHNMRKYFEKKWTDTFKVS
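Complex of BAZ2B and biotin-H3K14Ac (50 nM apiece) forms over 30 min at RT, then faces library compounds up to 110 uM for another 30 min; AlphaScreen beads added, 20 min dark incubation, luminescence read.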
HP1b chromo inh – HTS for Inhibitors of HP1-beta Chromodomain Interactions with Methylated Histone Tails. Chromobox protein homolog 1 (Homo sapiens), P83916. AlphaScreen HP1-beta / biotin-H3K9me3 peptide binding. Potency, µM (highest dose often 114 µM), actives largely listed as inhibitors. actives 0.56% (n = 390,000). AID 540317, 2011; further: nearly all actives have a fitted effect of over 70% in size
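AlphaScreen: HP1-beta (50 nM) preformed 30 min with biotin-H3(1-18)K9me3 peptide (50 nM) in PBS pH 7.4, 0.01% Tween-20. Compound added for 30 min at RT, then streptavidin donor/nickel chelate acceptor beads (10 ug/mL) for 30 min.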
Each line names hits and unclear results; the compound was inactive in the other large screens. Sampled rows, rich in hits. Any-hit rate of the full collection: about 12%. The call rests on the fitted dose curve; in most records, active means well fitted curve in the direction sought with a large enough effect; inconclusive means small, poorly fitted or top-dose-only effect, or another doubt; inactive means no such curve, though single readings can be large; an effect the other way counts as inactive or inconclusive.

Cc1nc(NC(=O)CSc2nnc(-c3ccccc3)c(-c3ccccc3)n2)c(Cl)cc1Cl	G9a inh inconclusive, BAZ2B block inconclusive
CCOc1cc([C@@H]2C[C@H]3CN(c4ccccc4)C(=O)[C@]34CCCN24)ccc1OC	G9a inh 50µM
CN1OC[C@@H]2CN(Cc3ccccc3)[C@H](c3cccc(Oc4ccccc4)c3)C[C@@H]21	none (no result: Sfp PPTase inh, G9a inh, BAZ2B block)
COc1ccc(C(=O)NC(=S)N2CCN(c3ccccc3OC)CC2)cc1OC	Sfp PPTase inh inconclusive, BAZ2B block inconclusive (no result: G9a inh)
CSCc1nnc(NC(=O)c2ccc(S(=O)(=O)N(CC(C)C)CC(C)C)cc2)o1	none (no result: JMJD2A Tudor inh, HP1b chromo inh)
Cc1cccc2c(=O)cc(CSc3ccccc3NC(=O)c3cccc(Cl)c3)[nH]c12	none (no result: Sfp PPTase inh)
CN(C)c1ccc(CN(C(=O)COc2ccc(Br)cc2)C2CCS(=O)(=O)C2)cc1 (centres undefined)	JMJD2A Tudor inh 40µM, G9a inh 50µM, BAZ2B block 45µM
Cc1c(C(=O)NC2CCN(Cc3ccccc3)C2)oc2ccc(Br)cc12 (centres undefined)	JMJD2A Tudor inh inconclusive, G9a inh 35µM, BAZ2B block inconclusive
CCN1CCn2c3c(c4cc(Br)ccc42)CCCC31 (centres undefined)	none (no result: Sfp PPTase inh, G9a inh, BAZ2B block)
CC(=O)N1CCC(=NNc2ncc(C(F)(F)F)cc2Cl)CC1	Sfp PPTase inh inconclusive, BAZ2B block 35.5µM
Cc1ccccc1OCCOCCN1CCCCCC1	JMJD2A Tudor inh inconclusive, G9a inh 39.8µM, BAZ2B block inconclusive, HP1b chromo inh inconclusive
O=S(=O)(/C=C/c1ccccc1)N1CCOCC1	G9a inh 89µM
CCOC(=O)N1CCN(C(=O)COC(=O)CNC(=O)c2ccc(C)cc2)CC1	none (no result: Sfp PPTase inh)
COc1ccc(/C=C/C(=O)Nc2sc3c(c2C(N)=O)CCC(C)C3)cc1OC (centres undefined)	none (no result: Sfp PPTase inh)
COc1ccc(C(=O)COC(=O)CCCC(=O)Nc2ccc(C(C)=O)cc2)cc1	none (no result: Sfp PPTase inh)
C/C(=N\NC(N)=S)C1C2C3CC4C5CC(C42)C1C53 (centres undefined)	G9a inh 39.8µM
CCCCCCCCCCCCC/C=C/[C@@H](O)[C@H](CO)NC(=O)CCCCC	none (no result: JMJD2A Tudor inh, G9a inh, BAZ2B block, HP1b chromo inh)
O=C(COC(=O)c1cc2c(s1)CCC2)Nc1ccc(F)cc1	JMJD2A Tudor inh 14µM, G9a inh inconclusive, BAZ2B block 50µM, HP1b chromo inh 40µM
O=c1sc(/C=N/Nc2ccccc2)c(Cl)n1Cc1ccccc1	Sfp PPTase inh 50µM, G9a inh 14µM, BAZ2B block inconclusive
Cc1cc(=O)n2c(C(=O)Nc3ccc(F)c(Cl)c3)c(C(=O)Nc3cccc(C)c3C)sc2n1	G9a inh 11.2µM (no result: Sfp PPTase inh)
COc1ccc(C(NC(C)=O)c2cc(Cl)c3cccnc3c2O)cc1 (centres undefined)	JMJD2A Tudor inh inconclusive, BAZ2B block inconclusive
COCCNCC(O)CON=C1c2ccccc2-c2ccccc21 (centres undefined)	none
COc1ccc2c(c1)nc(SCC(=O)C(C)(C)C)n2C	Sfp PPTase inh 56µM, JMJD2A Tudor inh inconclusive, G9a inh inconclusive
Cc1cc(C(=O)COC(=O)c2cc(Cl)ccc2N)c(C)n1Cc1ccco1	JMJD2A Tudor inh inconclusive, BAZ2B block inconclusive
COC(=O)[C@@]1(Cc2ccc(OC)cc2)[C@H]2c3cc(C(=O)N(C)C)n(Cc4nc5ccccc5[nH]4)c3C[C@H]2CN1C(=O)c1ccccc1	none (no result: JMJD2A Tudor inh, G9a inh, BAZ2B block, HP1b chromo inh)
CSc1nc(N(C)CCO)c2sc3nc(-c4ccco4)c4c(c3c2n1)CCC4	Sfp PPTase inh 79µM, JMJD2A Tudor inh 25µM, BAZ2B block 50µM
COc1ccc(C2NC(C(=O)O)Cc3c2[nH]c2ccccc32)cc1OC (centres undefined)	JMJD2A Tudor inh 3.2µM, G9a inh inconclusive, HP1b chromo inh inconclusive
CC(=O)C1=C(O)C(=O)N(Cc2ccco2)C1c1ccc2c(c1)OCO2 (centres undefined)	G9a inh 50µM
CC(NC(=O)Cc1ccsc1)c1ccc(F)cc1 (centres undefined)	none
Cc1cc2oc(=O)cc(CN3CCCCC3C)c2cc1C(C)C (centres undefined)	G9a inh inconclusive
O=[N+]([O-])c1ccc(C2=Nc3cc(Cl)ccc3OC2)cc1	JMJD2A Tudor inh inconclusive, G9a inh inconclusive, BAZ2B block inconclusive
c1ccc(COc2ccc(OCCCn3cncn3)cc2)cc1	none
COc1cc(NC(=O)c2cc(OC)c(OC)c(OC)c2)ccc1NC(=O)c1cccs1	none
O=C1CC(c2ccc(O)c(O)c2)Oc2cc(O)cc(O)c21 (centres undefined)	JMJD2A Tudor inh 79µM

Screening results deposited in PubChem BioAssay by National Center for Advancing Translational Sciences (NCATS).
